Results reported in PubChem BioAssay AID1159580 (chemical genetic matrix, 2015).
Hit rate of the full screen: of about 5,500 compounds, about 2,000 (36%) were called active. Inconclusive results (about 18%) are left out. Cut-off read from the data, not from the text of the source: active = normalized growth mostly below about 0.91 (no sharp cut-off); inconclusive = no clear call, values can overlap the other calls; inactive = mostly above about 0.92. Some of the results follow.

Test: chemical genetic growth profiling, strain panel (AID 1159580);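 note: tested at 20 µM; growth read once vehicle control cultures reached saturation at 30 °C; 1 = growth at the plate median or of vehicle wells; lower values mean less growth of the strain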
Settings: S. cerevisiae deletion strains, growth OD

Measured: normalized growth

O=Cc1ccccc1O[C@@H]1O[C@H](CO)[C@H](O)[C@@H](O)[C@H]1O
inactive: locus YHR030C, strain SLT2, hits give low values 1.06 | locus YHR079C, strain IRE1, hits give low values 1.06 | locus YJL095W, strain BCK1, hits give low values 0.996 | locus YJR066W, strain TOR1, hits give low values 0.99 | locus YLR113W, strain HOG1, hits give low values 1.03 | locus YNL183C, strain NPR1, hits give low values 0.992 | locus YOR231W, strain MKK1, hits give low values 1.06 | locus YPL256C, strain CLN2, hits give low values 1.06
